# Data as given in PubChem BioAssay AID1117284 (Broad Institute, 2014).
# Potency and affinity values are given separately. A number with no mark means an inactive call.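 The calls were made as follows: active = viability signal drop whose fitted half-maximal concentration is at most twice the top valid dose; inconclusive = flat partial drop or unreliable curve fit; inactive = the rest.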
# Assay: A549 cell cytotoxicity, dose response, CellTiter-Glo luminescence, dry powder, set 17 (AID 1117284)
# Conditions: A549 viability, CellTiter-Glo ATP luminescence, 72 h; series mostly up to 26 µM; activity change, negative = cytotoxic: at the top concentration
row,Structure (SMILES),"activity change, negative = cytotoxic [%]"
1,C[C@H](CO)N1C[C@H](C)[C@H](CN(C)Cc2ccc(-c3ccccc3)cc2)Oc2cc(C#C[C@@H](C)O)ccc2S1(=O)=O,16.2
2,C[C@@H](O)C#Cc1ccc2c(c1)O[C@@H](CN(C)Cc1cccnc1)[C@@H](C)CN([C@@H](C)CO)S2(=O)=O,8.93
3,C[C@H]1CN([C@@H](C)CO)S(=O)(=O)c2ccc(Br)cc2O[C@H]1CN(C)Cc1ccc(-c2ccccc2)cc1,3.58
4,CNC[C@@H]1Oc2cc(Br)ccc2S(=O)(=O)N([C@@H](C)CO)C[C@@H]1C,11.6
5,CO[C@H]1CN(C)C(=O)c2ccc(NC(=O)c3ccc(F)cc3)cc2OC[C@H](C)N(C(=O)c2ccc(F)cc2)C[C@@H]1C,18.3
6,C[C@@H](O)C#Cc1ccc2c(c1)O[C@@H](CN(C)S(=O)(=O)c1ccc(-c3ccccc3)cc1)[C@@H](C)CN([C@@H](C)CO)S2(=O)=O,15.3
7,C[C@@H](O)C#Cc1ccc2c(c1)O[C@@H](CN(C)Cc1ccncc1)[C@@H](C)CN([C@@H](C)CO)S2(=O)=O,24.1
8,C[C@@H](O)C#Cc1ccc2c(c1)O[C@@H](CN(C)C(=O)c1ccc(-c3ccccc3)cc1)[C@@H](C)CN([C@@H](C)CO)S2(=O)=O,22.5
